Assay results as given in PubChem BioAssay AID1159580 (chemical genetic matrix, 2015).
Values joined by “and” are separate entries in the source; they are usually repeats but may differ in a detail not shown here. Equal values may be shown once. Among all 5,500 compounds or so, about 2,000 (36%) were called active. Not shown: some 18% with an inconclusive outcome. Rule as the data show it: active = normalized growth mostly below about 0.91 (no sharp cut-off); inconclusive = no clear call, values can overlap the other calls; inactive = mostly above about 0.92. Some of the results follow.

Assay: chemical genetic growth profiling, strain panel (AID 1159580);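 also: tested at 20 µM; growth read once vehicle control cultures reached saturation at 30 °C; 1 = growth at the plate median or of vehicle wells; lower values mean less growth of the strain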
Settings: S. cerevisiae deletion strains, growth OD

Measured: normalized growth

NC(=O)c1ncn([C@@H]2O[C@H](CO)[C@@H](O)[C@H]2O)n1
inactive: locus YAL013W, strain DEP1, stronger effect = lower value 1 | locus YAL021C, strain ccr4, stronger effect = lower value 1.02 | locus YAL026C, strain drs2, stronger effect = lower value 0.995 | locus YAL030W, strain snc1, stronger effect = lower value 0.998 | locus YBL061C, strain skt5, stronger effect = lower value 0.975 | locus YBR009C, strain hhf1, stronger effect = lower value 0.992 | locus YBR021W, strain FUR4, stronger effect = lower value 0.965 | locus YBR023C, strain chs3, stronger effect = lower value 0.981 | locus YBR171W, strain sec66, stronger effect = lower value 0.993 | locus YBR229C, strain ROT2, stronger effect = lower value 0.993 | locus YBR231C, strain swc5, stronger effect = lower value 0.997 | locus YBR279W, strain paf1, stronger effect = lower value 0.978 | locus YCL011C, strain gbp2, stronger effect = lower value 0.981 | locus YCL016C, strain dcc1, stronger effect = lower value 0.979 | locus YCL029C, strain bik1, stronger effect = lower value 0.981 | locus YCL061C, strain MRC1, stronger effect = lower value 0.983 | locus YCL069W, strain vba3, stronger effect = lower value 0.996 | locus YCR088W, strain abp1, stronger effect = lower value 0.994 | locus YDL005C, strain med2, stronger effect = lower value 0.982 | locus YDL035C, strain GPR1, stronger effect = lower value 1.02 | locus YDL040C, strain nat1, stronger effect = lower value 0.978 | locus YDL074C, strain BRE1, stronger effect = lower value 1.04 | locus YDL101C, strain DUN1, stronger effect = lower value 0.998 | locus YDL134C, strain PPH21, stronger effect = lower value 1 | locus YDL185W, strain tfp1, stronger effect = lower value 0.978 | locus YDL192W, strain arf1, stronger effect = lower value 0.98 | locus YDR001C, strain nth1, stronger effect = lower value 0.996 | locus YDR069C, strain doa4, stronger effect = lower value 0.989 | locus YDR101C, strain arx1, stronger effect = lower value 0.993 | locus YDR137W, strain rgp1, stronger effect = lower value 0.97 | locus YDR150W, strain NUM1, stronger effect = lower value 0.988 | locus YDR159W, strain sac3, stronger effect = lower value 0.978 | locus YDR162C, strain NBP2, stronger effect = lower value 0.968 | locus YDR195W, strain ref2 0.979 | locus YDR297W, strain sur2, stronger effect = lower value 0.99 | locus YDR318W, strain mcm21, stronger effect = lower value 0.995 | locus YDR334W, strain swr1, stronger effect = lower value 0.99 | locus YDR335W, strain msn5, stronger effect = lower value 0.991 | locus YDR388W, stronger effect = lower value 0.995 | locus YDR392W, strain spt3, stronger effect = lower value 0.995 | locus YDR502C, strain sam2, stronger effect = lower value 0.992 | locus YEL003W, strain gim4, stronger effect = lower value 0.999 | locus YEL037C, strain rad23, stronger effect = lower value 0.993 | locus YEL061C, strain CIN8 (second series), stronger effect = lower value 0.994 | locus YEL061C, strain CIN8, stronger effect = lower value 0.999 | locus YER015W, strain faa2, stronger effect = lower value 0.988 | locus YER016W, strain bim1, stronger effect = lower value 0.988 | locus YER110C, stronger effect = lower value 0.989 | locus YER111C, strain swi4, stronger effect = lower value 0.996 | locus YER155C, strain BEM2 (second series), stronger effect = lower value 0.989 | locus YER155C, strain BEM2, stronger effect = lower value 0.995 | locus YER167W, strain BCK2, stronger effect = lower value 1.01 | locus YFR010W, strain ubp6, stronger effect = lower value 0.999 | locus YGL078C, strain dbp3, stronger effect = lower value 0.985 | locus YGL086W, strain mad1, stronger effect = lower value 0.997 | locus YGL167C, strain pmr1, stronger effect = lower value 0.983 | locus YGL173C, strain kem1, stronger effect = lower value 0.974 | locus YGL227W, strain vid30, stronger effect = lower value 0.986 | locus YGL240W, strain doc1, stronger effect = lower value 0.984 | locus YGL248W, strain PDE1, stronger effect = lower value 0.996 | locus YGL253W, strain hxk2, stronger effect = lower value 0.982 | locus YGR078C, strain PAC10, stronger effect = lower value 1.02 | locus YGR135W, strain pre9, stronger effect = lower value 0.979 | locus YGR229C, strain SMI1, stronger effect = lower value 1.01 | locus YGR252W, strain gcn5, stronger effect = lower value 0.993 | locus YHR013C, strain ard1, stronger effect = lower value 0.953 | locus YHR027C, strain rpn1, stronger effect = lower value 0.974 | locus YHR030C, strain SLT2, stronger effect = lower value 0.999 and 0.988 | locus YHR079C, strain IRE1 (second series), stronger effect = lower value 1 | locus YHR079C, strain IRE1, stronger effect = lower value 0.98 | locus YHR094C, strain hxt1, stronger effect = lower value 0.981 | locus YHR129C, strain ARP1, stronger effect = lower value 1.01 | locus YHR142W, strain chs7, stronger effect = lower value 0.999 | locus YHR200W, strain rpn10, stronger effect = lower value 0.993 | locus YIL066C, strain RNR3, stronger effect = lower value 0.995 | locus YIL073C, strain SPO22, stronger effect = lower value 0.946 | locus YIL125W, strain kgd1, stronger effect = lower value 0.997 | locus YIR030C, strain dcg1, stronger effect = lower value 0.99 | locus YJL092W, strain hpr5, stronger effect = lower value 0.992 | locus YJL095W, strain BCK1 (second series), stronger effect = lower value 0.987 | locus YJL095W, strain BCK1, stronger effect = lower value 1.02 and 0.977 | locus YJL115W, strain asf1, stronger effect = lower value 0.994 | locus YJL129C, strain trk1, stronger effect = lower value 0.995 | locus YJL134W, strain LCB3, stronger effect = lower value 1 | locus YJL154C, strain vps35, stronger effect = lower value 1.01 | locus YJL164C, strain tpk1, stronger effect = lower value 0.978 | locus YJL166W, strain qcr8, stronger effect = lower value 0.988 | locus YJL168C, strain set2, stronger effect = lower value 1 | locus YJL187C, strain SWE1 (second series), stronger effect = lower value 0.983 | locus YJL187C, strain SWE1, stronger effect = lower value 0.986 | locus YJR043C, strain POL32, stronger effect = lower value 0.977 | locus YJR066W, strain TOR1, stronger effect = lower value 0.959
